Values joined by “and” are separate entries in the source; they are usually repeats but may differ in a detail not shown here. Equal values may be shown once. Records with an inconclusive call do not appear. Active and inactive are the calls of the source. The call rests on the fitted dose curve; in most records, active means well fitted curve in the direction sought with a large enough effect; inconclusive means small, poorly fitted or top-dose-only effect, or another doubt; inactive means no such curve, though single readings can be large; an effect the other way counts as inactive or inconclusive.
Legend:
[1] = Viability qHTS for spleen associated tyrosine kinase inhibitor (SYKi) naive MV4-11 cells (AID 1963823); further: nearly all actives have a fitted effect of over 40% in size
Procedure, shortened: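 In this viability screen, compounds acted on SYK inhibitor naive MV4-11 cells for three days (72 hr, 37 C). Remaining viable cells were measured by CellTiter-Glo luminescence following a 10 min room-temperature development.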

[2] = Viability qHTS for spleen associated tyrosine kinase inhibitor (SYKi) drug resistant MV4-11 cells (AID 1963824); further: nearly all actives have a fitted effect of over 35% in size
Procedure, shortened: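 SYK-inhibitor-resistant MV4-11 AML cells were seeded at 500 per well onto compound and cultured 72 hours (37 °C, 5% CO2). CellTiter-Glo was then added, and after 10 min at room temperature, luminescence gave viability.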

[3] = Cellular viability qHTS for adrenocortical cancer (ACC) cell line SW-13 (AID 1963989); details: SW-13 ACC cells viability, CellTiter-Glo, 48 h; activity (max response): stronger effect = lower value; further: nearly all actives have a fitted effect of over 65% in size;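 on activity (max response): cells grown in serum-free medium with ITS supplement; on the % scale 0 is the no-effect control and ±100 the full control effect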
Procedure, shortened: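 48 h treatment, SW-13 in ITS/DMEM serum-free; doses up to 46 uM; readout CellTiter-Glo luminescence; curve fit four-parameter logistic.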

[4] = Cellular viability qHTS for adrenocortical cancer (ACC) cell line NCI-H295R (AID 1963990); further: nearly all actives have a fitted effect of over 60% in size
Procedure, shortened: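 Compound titrations (up to 46 uM final) are applied to NCI-H295R cultures for 48 h at 37C. Viable cell number is estimated by CellTiter-Glo signal, normalised to DMSO and doxorubicin controls.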
Potency means the concentration at half of the fitted maximal effect.

O=C1c2ccccc2C(=O)c2ccccc21
inactive: Potency [1] | Potency [2] | activity (max response) [3] 3.51% | Potency [4]

C[C@@]12OC(=O)[C@]1([C@@H](O)[C@@H]1C=CCCC1)NC(=O)[C@@H]2CCCl
active: Potency [1] 20.9 nM | Potency [2] 23.5 nM | Potency [3] 501 nM | Potency [4] 398 nM

CC1(C)CC(O)CC(C)(C)N1O
inactive: Potency [1] | Potency [2] | Potency [4]

Cc1nnc2n1-c1sc(CCc3ccc(CC(C)C)cc3)cc1C(c1ccccc1Cl)=NC2C (stereo not drawn)
active: Potency [1] 5800 nM | Potency [2] 4110 nM | Potency [4] 8200 nM

Oc1ccc(Cl)cc1Cc1ccccc1
active: Potency [1] 24600 nM | Potency [2] 24600 nM | Potency [3] 35500 nM | Potency [4] 12.6 µM and 23.1 µM

CN1C(=O)CN=C(c2ccccc2)c2cc([N+](=O)[O-])ccc21
inactive: Potency [1] | Potency [2] | Potency [4]

Clc1ccc(CCC(Cn2ccnc2)Sc2c(Cl)cccc2Cl)cc1 (stereo not drawn)
active: Potency [1] 18600 nM | Potency [2] 11.9 µM and 18.6 µM | Potency [4] 20.6 µM and 35.5 µM

CCC(=O)OC1(c2ccccc2)CCN(C)CC1
inactive: Potency [1] | Potency [2] | activity (max response) [3] -11.5% | Potency [4]

CO/C1=C/C(C)=C\[C@@H](C)[C@@H](O)[C@@H](C)C/C(C)=C\C=C/[C@H](OC)[C@@H]([C@@H](C)[C@@H](O)[C@H](C)[C@@]2(O)C[C@@H](O)[C@H](C)[C@@H](C(C)C)O2)OC1=O
active: Potency [1] 22.1 nM | Potency [2] 22.1 nM | Potency [3] 245 nM | Potency [4] 43.5 nM

COP(=S)(OC)Oc1ccc(Sc2ccc(OP(=S)(OC)OC)cc2)cc1
inactive: Potency [1] | Potency [2] | Potency [4]

CCOC(=O)CC(SP(=S)(OC)OC)C(=O)OCC (stereo not drawn)
inactive: Potency [1] | Potency [2] | activity (max response) [3] 13.7% and 6.35% | Potency [4]

CCO[C@H]1O[C@@H]2OC3(C)CC[C@H]4[C@H](C)CC[C@@H]([C@H]1C)[C@@]24OO3
inactive: Potency [4]
active: Potency [1] 4220 nM | Potency [2] 2990 nM

C[C@@H]1O[C@@H](O[C@@H]2C=C3CC[C@@H]4[C@H](CC[C@]5(C)[C@@H](c6ccc(=O)oc6)CC[C@]45O)[C@@]3(C)CC2)[C@H](O)[C@H](O)[C@H]1O
active: Potency [1] 6 nM | Potency [2] 7.5 nM | Potency [3] 11.2 nM and 7.3 nM | Potency [4] 11.2 nM and 7.3 nM

C/C(=C\c1csc(C)n1)[C@@H]1C[C@@H]2O[C@@H]2CCC[C@H](C)[C@H](O)[C@@H](C)C(=O)C(C)(C)[C@@H](O)CC(=O)O1
active: Potency [1] 5.2 nM | Potency [2] 5.8 nM | Potency [4] 22.4 nM

C/C=C(/C)C(=O)O[C@H]1C(C)=C2[C@H]([C@@H]1OC(=O)CCCCCCC)[C@@](C)(OC(C)=O)C[C@H](OC(=O)CCC)[C@@]1(O)[C@H]2OC(=O)[C@@]1(C)O
active: Potency [1] 25.9 nM and 20.9 nM | Potency [2] 18.4 nM and 3.7 nM | Potency [3] 44.7 nM | Potency [4] 1780 nM

Cc1ccc(S(=O)(=O)N[C@@H](CCCCN)C(=O)CCl)cc1
inactive: Potency [1] | Potency [2] | Potency [4]

Cc1ccc2c(c1)C1CN(C)CCC1N2 (stereo not drawn)
inactive: Potency [1] | Potency [2] | activity (max response) [3] -4.86% | Potency [4]

CC(C)[C@]12O[C@H]1[C@@H]1O[C@]13[C@]1(O[C@H]1C[C@H]1C4=C(CC[C@@]13C)C(=O)OC4)[C@@H]2O
active: Potency [1] 16.6 nM | Potency [2] 9.2 nM and 16.6 nM | Potency [3] 251 nM | Potency [4] 316 nM

O=C(Nc1ccncc1)C(=O)c1cn(Cc2ccc(Cl)cc2)c2ccccc12
active: Potency [1] 132 nM | Potency [2] 166 nM | Potency [3] 126 nM | Potency [4] 126 nM

CO/C=C(/C(=O)OC)c1ccccc1Oc1cc(Oc2ccccc2C#N)ncn1
active: Potency [1] 13700 nM | Potency [2] 8630 nM | Potency [4] 7940 nM

CC1=C2[C@H]3OC(=O)[C@@H](C)[C@@H]3CC[C@@]2(C)C=CC1=O
inactive: Potency [1] | activity (max response) [3] -9.75% | Potency [4]

CC(=O)OC1(c2ccccc2)CCN(CCc2ccccc2)CC1
inactive: activity (max response) [3] -14.1%
active: Potency [1] 39300 nM

Cc1nc2ccccc2c(=O)n1-c1ccccc1Cl
inactive: Potency [1] | activity (max response) [3] -17.2% | Potency [4]

COc1ccc(CN2CCNCC2)c(OC)c1OC
inactive: Potency [1] | activity (max response) [3] 10.4% | Potency [4]

CC(Cc1ccccc1)NCc1ccccc1Cl (stereo not drawn)
inactive: Potency [1] | activity (max response) [3] -8.69% | Potency [4]

CC(C)(N)Cc1ccccc1Cl
inactive: Potency [1] | activity (max response) [3] 5.36% | Potency [4]

From PubChem BioAssay (NCATS)
